Bioassay records deposited in PubChem by several laboratories.
AHR activator = AHR activators, primary screen, cell-based, luminescence, luciferase reporter, human | Aryl hydrocarbon receptor (Homo sapiens), P35869 | AID 2796, 2010 | AHR-responsive luciferase reporter cells | activation, % at 5 µM | actives 2.5% (n = 320,000); in the data active = activation above about 47%;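 note: 0% = vehicle wells and 100% = reference agonist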
HSF-1 act = HSF-1 activators, primary screen, NIH3T3-HGL cells, MG132 stress, luminescence, single point. AID 504408, 2011. actives 1.7% (n = 300,000). activation, % at 9 µM. NIH3T3-HGL HSF-1 luciferase reporter, 8 h; 100% = twice DMSO control signal;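 active = mean replicate activation of at least 50% with a set share of replicates each reaching 50%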;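 note: 0% = median of the neutral control wells and 100% = twice that signal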
DAX1 inh = DAX1 (NR0B1) inhibitors, primary screen, cell-based, HEK293, Gal4-DAX1, luciferase luminescence. HEK293 Gal4-DAX1 luciferase reporter. inhibition, % at 6.75 µM. AID 504766, 2011. actives 0.99% (n = 340,000). Nuclear receptor subfamily 0 group B member 1 (Homo sapiens), P51843;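 active = inhibition above the mean over all tested compounds plus 3 SD, cut at about 4.2% in these data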;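 note: 0% = DAX1-transfected cells with DMSO and 100% = empty-vector control cells with DMSO; inhibition shows as a rise in luminescence from relieved DAX1 repression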
Target sequence (P51843 207-470 limits assumed): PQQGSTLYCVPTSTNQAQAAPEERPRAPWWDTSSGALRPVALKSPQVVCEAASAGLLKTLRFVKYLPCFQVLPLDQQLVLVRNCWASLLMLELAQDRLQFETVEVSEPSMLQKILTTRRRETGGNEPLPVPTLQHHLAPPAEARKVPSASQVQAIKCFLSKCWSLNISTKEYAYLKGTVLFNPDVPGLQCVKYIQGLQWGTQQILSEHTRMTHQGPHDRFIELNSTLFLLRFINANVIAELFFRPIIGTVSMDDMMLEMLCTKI
GAA850 FXN act = FXN promoter activators, primary screen, cell-based, luciferase luminescence, HEK293 lucGAA850. HEK293 lucGAA850 FXN promoter luciferase reporter, 24 h; percent of 10 µM SAHA response. activation, % at 6 µM. actives 0.56% (n = 360,000);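 active = activation above the average of all compounds screened plus 3 SD, cutoff fixed separately per campaign, cut at about 7.5% in these data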;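 note: 0% = DMSO wells and 100% = 10 µM SAHA wells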
HSF1 inhib = HSF1 inhibitors in luciferase reporter cells, primary screen, cell-based, NIH3T3, luminescence; AID 2098, 2009; activity change, negative = inhibition, % at 7.5 µM (by protocol); NIH3T3-HGL HSE-luciferase, MG132-induced, luminescence 8 h; hits give low values; actives 0.77% (n = 300,000);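 active = more than half of replicate wells show activity change below -50%, luminescence cut by over half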;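 note: luciferase reports HSF-1 transcriptional activity via heat shock element; 0% = median of DMSO wells and -100% = zero luminescence signal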
* marks the source's active call; other numbers are inactive results; ? = inconclusive; / = no result given. The list is not random: actives were taken first. Their share in the collection is about 5.4%.

SMILES	AHR activator	HSF-1 act	DAX1 inh	GAA850 FXN act	HSF1 inhib
c1ccc(Cn2nnc3c(Nc4ccc5c(c4)OCO5)nc(C4CC4)nc32)cc1	69.6*	13.0	-0.1	-0.8	8.5
Oc1ccc(/C=N/Nc2ccc(C(F)(F)F)cn2)cc1	-0.8	86.1*	-0.3	6.8	45.0
COc1ccc(NC(=S)N(Cc2ccc(N(C)C)cc2)Cc2ccco2)cc1	5.2	90.7*	1.1	3.6	68.4
O=C(NC1CCCCC1)C(c1ccccc1)N1CCc2ccccc21 (centres undefined)	0.1	17.8	1.6	-2.3	0.2
O=C(NC1=NCCS1)c1cccc(OC(F)F)c1	11.2	47.3	4.8*	3.1	10.6
O=C(O)c1cc(S(=O)(=O)N2CCN(C(=O)c3ccco3)CC2)c(Cl)cc1Cl	-0.2	0.1	-0.1	-1.6	-1.1
COc1ccc(S(=O)(=O)NNC(=O)Nc2ccc(C)cc2C)c(OC)c1	0.7	-7.8	0.7	1.7	5.8
O=c1c2cc(Cl)ccc2nc(-c2ccccc2)n1O	20.0	0.4	-0.3	2.0	-8.9
C=CCn1c(O)c(C2=c3ccccc3=NC2=O)s/c1=N/c1nccs1	59.2*	15.1	-0.3	-0.8	-0.2
O=C(NNC(=O)c1ccccc1Cl)c1ccc(-n2cncn2)c([N+](=O)[O-])c1	0.2	/	0.9	0.6	/
CCn1c(=O)c(C(=O)NNS(=O)(=O)c2ccc(C)cc2)c(O)c2ccccc21	1.9	20.0	0.0	2.2	1.7
Cc1cccc(OCCn2cc(/C=N/NC(=O)c3ccncc3)c3ccccc32)c1	24.6	35.7	-0.8	1.0	1.8
CCn1cc(C(=O)OC)c(=O)c2cc(S(=O)(=O)N(C)C3CCCCC3)ccc21	0.5	-3.0	0.6	-0.2	8.3
c1ccc2c(c1)ncc1cccn12	11.2	-12.2	0.5	1.0	-1.6
N=c1c2cn[nH]c2nc(SCC(=O)c2ccc(Br)cc2)n1-c1ccc(Br)cc1	8.9	0.9	-1.3	0.5	-4.8
O=C(CSC(=S)N1CCSCC1)c1ccccc1	/	60.2*	0.6	5.3	40.0
Cc1cccc2c(C(=O)N3CCN(c4ccccn4)CC3)cc(-c3cccc(Br)c3)nc12	16.0	-83.8	-0.6	0.4	-79.2*
Fc1cccc2sc(Nc3nc4cc5c(cc4s3)OCCO5)nc12	60.3*	-39.3	1.1	-0.3	-26.2
CCN(CC)c1ccc(NC(=O)c2[nH]c(C)c(C(C)=O)c2C)c(C)c1	1.6	-14.8	-0.8	-2.3	5.1
Cc1cc(=O)oc2ccc(OCc3ccccc3)cc12	51.1*	4.5	-0.2	-0.5	-2.1
CC(C)CN1C(=O)C(=O)N(CC(=O)N2CCN(c3ccccc3)CC2)C1=O	-0.1	-10.6	0.1	0.7	-2.0
O=C(c1cc(-c2ccc(O)cc2)on1)N1CCCCCC1	1.1	68.4*	5.1*	4.7	54.3
CCOC(=O)C1=C(C)NC(C)=C(C(=O)OCC)C1C(=O)OCC(=O)NCCc1ccccc1	5.8	/	-0.1	0.0	/
CCC1(CC)NC(=O)N(CC(=O)OC(C)C(=O)Nc2ccc(NC(C)=O)cc2)C1=O (centres undefined)	-0.3	8.6	-0.7	-1.4	-0.9
N#Cc1ccc(CN2CCN(C(=O)C3CC(=O)N(c4ccccc4F)C3)CC2)cc1 (centres undefined)	-1.1	/	-0.7	-0.5	/
SMILES	AHR activator	HSF-1 act	DAX1 inh	GAA850 FXN act	HSF1 inhib
CC(=O)Nc1cccc(NC(=O)CSc2nnc(Cc3cccn3C)n2-c2ccc(F)cc2)c1	-1.0	-72.3	0.5	-1.1	-64.8*
O=C(NCc1cccc(C(F)(F)F)c1)C1CCCN(c2cnccn2)C1 (centres undefined)	52.0*	-17.2	-0.7	0.8	3.3
CC(OC(=O)[C@@H]1CCCN1C(=O)c1cccs1)C(=O)Nc1cccc([N+](=O)[O-])c1 (some centres undefined)	-1.0	/	0.6	-0.4	/
Fc1ccc(COc2ccccc2C(=S)N2CCCC2)cc1	5.0	32.9	0.2	0.1	0.7
COc1ccc(OC)c(/C=N/NC(=O)CCc2n[nH]c(=O)[nH]c2=O)c1	59.9*	0.7	-0.3	3.4	-0.1
O=S(=O)(NCC1CCCO1)c1cnc(Cl)c(Br)c1 (centres undefined)	-1.4	-1.6	-0.1	0.1	-0.2
OC[C@@H]1CN(Cc2ccccc2)C[C@H](n2ccc3c(N4CCCC4)ncnc32)O1	/	/	/	0.4	/
CCOC(=O)Nc1sc2nc(C)cc(C)c2c1-n1cccc1	69.9*	/	-0.8	-0.2	/
O=C1c2ccccc2C(=O)N1CCCCN(C(=O)c1cccc([N+](=O)[O-])c1)c1ccc(Cl)cc1	72.2*	?	-1.0	1.6	26.3
Cc1nn(-c2ccccc2)c(C)c1/C=N/NC(=O)CSc1nnc(-c2ccccc2)n1-c1ccc(Cl)cc1	0.6	16.4	-0.8	-1.3	6.2
O=C(Nc1nc2cc3c(cc2s1)OCCO3)C1=COCCO1	-12.1	-75.0	-7.6	-16.0	-66.1*
Nc1ncnc2c1ncn2C1O[C@H](CO)[C@@H](O)[C@@H]1O (some centres undefined)	1.2	/	-0.9	0.1	/
COc1ccc(NC(=O)c2cccc3cccnc23)cc1S(N)(=O)=O	-2.7	-5.6	0.1	3.5	-3.3
Cc1cc(C(=O)COc2cc(F)ccc2[N+](=O)[O-])c(C)n1C1CC1	76.5*	10.7	-0.1	1.8	-3.6
O=C(Nc1ccc(/C=C/c2nc3ccccc3o2)cc1)c1c(F)cccc1F	48.7*	35.2	-0.1	1.8	17.4
CN(Cc1ccccc1)c1ccc(C(CC(N)=O)NC(=O)c2ccc(Br)cc2)cc1[N+](=O)[O-] (centres undefined)	2.5	16.5	0.0	0.3	5.7
CCOC(=O)C(CC)/C(C)=N\NC(=O)c1ccccc1O (centres undefined)	55.6*	-0.8	1.3	2.7	-7.7
CC(=O)Nc1ccc(SCC(=O)c2cc(C)n(-c3ccccc3F)c2C)cc1	-3.0	-71.1	-2.1	-12.5	-67.7*
Cc1sc(NC(=O)c2sc3nc4c(C)cccc4cc3c2N)c(C#N)c1C	-1.8	-15.3	-0.3	-3.3	-3.8
CCN(CC)S(=O)(=O)c1cc(C(=O)Nc2cc(C)on2)ccc1Cl	-0.6	-69.7	-0.6	1.6	-60.6*
O=C(Nc1nccs1)c1ccc(Br)s1	12.0	21.4	0.9	2.5	15.4
O=Cc1s/c(=N\S(=O)(=O)c2ccccc2)n(CCCCl)c1Cl	/	60.5*	-1.6	-10.2	44.0
COc1cc(CNC2CCCC2)cc(OC)c1	-2.2	59.3*	0.5	-0.3	27.7
COc1ccccc1/C=C\C=N\NC(=O)CCn1nnc2ccccc21	74.1*	4.7	-1.1	4.1	1.3
C=CCNC(=S)NC(=O)c1oc2ccccc2c1C	66.3*	23.3	0.7	5.7	14.4
CC1CCN(C(=O)Cn2c(=O)n(Cc3ccco3)c(=O)c3sccc32)CC1	1.1	-21.4	1.2	0.9	-11.4
COc1ccc(NC(=O)CN2C(=O)NC(C)(c3ccccc3)C2=O)cc1Cl (centres undefined)	-0.6	0.0	0.4	-0.5	0.3
CCc1cc2ccc(OC)cc2nc1SCC(=O)NNC(=O)c1ccco1	52.6*	36.5	1.0	2.4	8.0
